In the library only some 9.9% were active in any assay of this set; here they are far more common.
JMJD2E inh: qHTS Assay for Inhibitors of Human Jumonji Domain Containing 2E (JMJD2E). Lysine-specific demethylase 4E (Homo sapiens), B2RXH2. JMJD2E catalytic domain, FDH-coupled NADH fluorescence (FDH is formaldehyde dehydrogenase). Potency, µM (titrated, usually from 57.1 µM), most hits filed as inhibitors. actives 1.6% (n = 230,000). AID 2147, 2009; also: nearly all actives have a fitted effect of over 50% in size
ALDH1A1 inh: qHTS Assay for Inhibitors of Aldehyde Dehydrogenase 1 (ALDH1A1); Aldehyde dehydrogenase 1A1 (Homo sapiens), P00352; Purified ALDH1A1, NADH fluorescence, propionaldehyde substrate; Potency, µM (highest dose often 75.3 µM), hits mostly inhibitors; actives 7.3% (n = 220,000); AID 1030, 2008
Target sequence (P00352 whole entry, looked up): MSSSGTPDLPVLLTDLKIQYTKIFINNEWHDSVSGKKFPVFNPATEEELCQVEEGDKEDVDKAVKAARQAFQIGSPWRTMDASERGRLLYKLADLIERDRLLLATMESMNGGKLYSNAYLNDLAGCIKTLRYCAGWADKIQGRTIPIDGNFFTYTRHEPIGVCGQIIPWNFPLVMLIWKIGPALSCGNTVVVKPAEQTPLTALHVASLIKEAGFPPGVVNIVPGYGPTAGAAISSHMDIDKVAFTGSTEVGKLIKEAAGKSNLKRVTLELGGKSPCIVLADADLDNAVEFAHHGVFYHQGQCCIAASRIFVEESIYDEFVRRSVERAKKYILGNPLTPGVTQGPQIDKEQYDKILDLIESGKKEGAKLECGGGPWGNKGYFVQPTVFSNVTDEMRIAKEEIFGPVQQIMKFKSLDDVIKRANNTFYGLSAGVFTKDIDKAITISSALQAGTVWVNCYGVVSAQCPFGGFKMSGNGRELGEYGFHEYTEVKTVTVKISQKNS
Tau fluor cs: Counterscreen qHTS for Inhibitors of Tau Fibril Formation, Fluorescence Polarization | tau K18 P301L Alexa594 fluorescence, heparin fibrillization | Potency, µM (series often up to 57.7 µM) | actives 0.93% (n = 280,000) | AID 1463, 2008; active = well fitted curve in the direction sought with a large enough effect; inconclusive = small, poorly fitted or top-dose-only effect, or another doubt; inactive = no such curve, though single readings can be large; an effect the other way counts as inactive or inconclusive; also: nearly all actives have a fitted effect of over 55% in size
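Human K18 P301L tau (15 uM unlabeled plus 0.24 uM Alexa 594-labeled, final) in 100 mM sodium acetate pH 7 was mixed with compound and 20 uM heparin and incubated 6 hr at 37 C.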
Tau ThT inhib: qHTS for Inhibitors of Tau Fibril Formation, Thioflavin T Binding. actives 2.1% (n = 270,000). Potency, µM (top dose mostly 57.4 µM), actives largely listed as inhibitors. recombinant tau K18 P301L (four-repeat tau fragment), heparin-induced fibrillization, ThT fluorescence; active = well fitted curve in the direction sought with a large enough effect; inconclusive = small, poorly fitted or top-dose-only effect, or another doubt; inactive = no such curve, though single readings can be large; an effect the other way counts as inactive or inconclusive; also: nearly all actives have a fitted effect of over 55% in size
Target sequence (P10636 561-689 P618L limits assumed): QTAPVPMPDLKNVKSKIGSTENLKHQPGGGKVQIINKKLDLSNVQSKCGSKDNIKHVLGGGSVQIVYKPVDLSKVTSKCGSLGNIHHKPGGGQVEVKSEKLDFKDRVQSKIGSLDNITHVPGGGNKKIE
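Recombinant human tau K18 fragment […] carrying P301L, 15 uM unlabeled plus 0.24 uM Alexa 594-labeled, was fibrillized with 20 uM heparin in 100 mM sodium acetate pH 7 for 6 hr at 37 C; 30 uM ThT fluorescence read after 1 hr.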
Tau FP inhib: qHTS for Inhibitors of Tau Fibril Formation, Fluorescence Polarization. Microtubule-associated protein tau (Homo sapiens), P10636. K18 P301L tau heparin fibrillization, Alexa594 FP, 6 h. Potency, µM (highest dose often 57.7 µM), most hits filed as inhibitors. actives 0.39% (n = 280,000). AID 1468, 2008; active = well fitted curve in the direction sought with a large enough effect; inconclusive = small, poorly fitted or top-dose-only effect, or another doubt; inactive = no such curve, though single readings can be large; an effect the other way counts as inactive or inconclusive; also: nearly all actives have a fitted effect of over 55% in size
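Recombinant K18 P301L […], labeled with Alexa 594 at 0.24 uM over 15 uM unlabeled; heparin inducer 20 uM final; 37 C, 6 hr; FP endpoint.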
HPGD block: qHTS Assay for Inhibitors of HPGD (15-Hydroxyprostaglandin Dehydrogenase). 15-hydroxyprostaglandin dehydrogenase [NAD(+)] (Homo sapiens), P15428. purified HPGD, NADH fluorescence kinetic, PGE2 substrate. Potency, µM, hits mostly inhibitors. actives 4.3% (n = 150,000). AID 894, 2007
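NADH formation kinetics: reaction with 30 uM PGE2 and 1 mM NAD+ (final), 20 nM enzyme, Tris-HCl pH 8 with Tween 20, after 15 min compound preincubation at room temperature. Fluorescence change, last versus first of five reads.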
Hits are given with their value; ! = not confirmed by another sample; [ ] = another dose, or the depositor's remark. Unless noted, calls follow the shape of the dose curve; as a rule, active = well fitted inhibition curve with a large enough effect (not every such curve was filed as active); inconclusive = small, poorly fitted or top-dose-only effect, or another doubt; inactive = no such curve, though single readings can be large or run the other way.

For S=c1[nH]nc(C2CCCCC2)n1/N=C/C=C/c1ccccc1 the results were JMJD2E inh inactive, ALDH1A1 inh inactive, Tau fluor cs inactive, Tau ThT inhib inactive, Tau FP inhib inactive and HPGD block 17.8µM.
Screening CCN(CC)C(=O)c1sc(NC(=O)c2ccncc2)c(C(=O)OC)c1C returned JMJD2E inh inactive, ALDH1A1 inh 14µM, Tau fluor cs inactive, Tau ThT inhib inconclusive, Tau FP inhib inactive and HPGD block 22µM.
For O=C(O)/C=C\C(=O)Nc1ccc(N2CCN(c3ccc(F)cc3)CC2)cc1 the results were JMJD2E inh inactive, ALDH1A1 inh 8.9µM, Tau fluor cs inconclusive, Tau ThT inhib 5.6µM and Tau FP inhib inactive.
For CN(/C(=N\S(=O)(=O)c1ccccc1)C(F)(F)F)c1ccccc1 the results were JMJD2E inh inactive, ALDH1A1 inh 28µM, Tau fluor cs inactive, Tau ThT inhib inactive, Tau FP inhib inactive and HPGD block inactive.
`COC(=O)c1sccc1NC(=O)c1ccc(OC)cc1OC` gave JMJD2E inh inactive, ALDH1A1 inh inconclusive, Tau fluor cs inactive, Tau ThT inhib inconclusive, Tau FP inhib inactive and HPGD block inconclusive.
CCCn1cc(S(=O)(=O)c2cc(C)ccc2C)c(=O)c2cc(F)c(N3CCN(CC)CC3)cc21 was read as Tau fluor cs inactive, Tau ThT inhib inactive and Tau FP inhib inactive.
For CC1CCCCC1NC(=O)COC(=O)c1c2c(nc3ccccc13)/C(=C/c1ccco1)CC2 (stereo unspecified) the results were JMJD2E inh 15.8µM, ALDH1A1 inh inconclusive, Tau fluor cs inactive, Tau ThT inhib inconclusive, Tau FP inhib inactive and HPGD block inactive.
Screening c1cncc(-c2nc(NCCCn3ccnc3)c3ccccc3n2)c1 returned JMJD2E inh inactive, ALDH1A1 inh inactive, Tau fluor cs inactive, Tau ThT inhib inactive and Tau FP inhib inactive.
Screening CC(=O)Nc1nc(-c2ccccc2)c(-c2ccccc2)o1 returned JMJD2E inh inconclusive, ALDH1A1 inh inconclusive, Tau fluor cs inactive, Tau ThT inhib inactive, Tau FP inhib inactive and HPGD block inactive.
Screening COc1cc(OC)c(NC(=O)CN2C(=O)CCn3nc(-c4cccn4C)cc32)cc1Cl returned Tau fluor cs inactive, Tau ThT inhib inactive and Tau FP inhib inactive.
For CCOC(=O)c1sc(N(C)C(C)=O)nc1C the results were JMJD2E inh inactive, ALDH1A1 inh inactive, Tau fluor cs inactive, Tau ThT inhib inactive, Tau FP inhib inactive and HPGD block inactive.
`CC1(C)CC(=O)C(C=Nc2ccccc2)=C(O)C1` gave JMJD2E inh inactive, ALDH1A1 inh inactive, Tau fluor cs inactive, Tau ThT inhib inactive and Tau FP inhib inactive.
COc1ccc(/C=N/Nc2ncnc3sc4c(c23)CCCC4)cc1OC was read as JMJD2E inh inactive, ALDH1A1 inh inactive, Tau fluor cs inactive, Tau ThT inhib inconclusive, Tau FP inhib inactive and HPGD block inactive.
For Cc1ccc(/C=N/N2CCN(C3c4ccccc4-c4ccccc43)CC2)o1 the results were JMJD2E inh inactive, Tau fluor cs inactive, Tau ThT inhib inactive and Tau FP inhib inactive.
`CCOC(=O)C(=O)N=Nc1c(O)n(C)c2ccccc12` gave JMJD2E inh inactive, ALDH1A1 inh 14µM, Tau fluor cs inactive, Tau ThT inhib inactive and Tau FP inhib inactive.
`O=C(CN1CCN(Cc2ccc(Cl)cc2)CC1)N/N=C/c1c[nH]c2ccccc12` gave JMJD2E inh inactive, ALDH1A1 inh inactive, Tau fluor cs inconclusive, Tau ThT inhib inactive, Tau FP inhib inconclusive and HPGD block inactive.
For Cc1ccc(C)c(/C(O)=C2\C(=O)C(=O)N(Cc3cccnc3)C2c2cccnc2)c1 (stereo unspecified) the results were JMJD2E inh inactive, ALDH1A1 inh inconclusive, Tau fluor cs inactive, Tau ThT inhib inactive, Tau FP inhib inactive and HPGD block 25.1µM.
For C=CCn1c(Sc2ncc([N+](=O)[O-])s2)n[nH]c1=O the results were JMJD2E inh inactive, ALDH1A1 inh 2µM, Tau fluor cs inconclusive, Tau ThT inhib inconclusive and Tau FP inhib inconclusive.
Screening O=C1CCC/C1=c1\s/c(=C\c2cccnc2)c(=O)n1-c1ccccc1 returned JMJD2E inh inactive, ALDH1A1 inh 6.3µM, Tau fluor cs inactive, Tau ThT inhib inactive, Tau FP inhib inactive and HPGD block inactive.
For CC(=O)C1=C(C)NC(SCc2ccc(C#N)cc2)=C(C#N)C1c1ccco1 (stereo unspecified) the results were JMJD2E inh inactive, ALDH1A1 inh 22µM, Tau fluor cs inactive, Tau ThT inhib inactive, Tau FP inhib inactive and HPGD block inactive.
Screening CN(C)c1ccc(C(=C2C=CC(=[N+](C)C)C=C2)c2ccccc2)cc1 returned ALDH1A1 inh 8.91µM! and HPGD block inconclusive.
Screening N#Cc1c(N2C(=O)C3C4C=CC(C4)C3C2=O)sc2c1CCC2 (stereo unspecified) returned JMJD2E inh inactive, ALDH1A1 inh 17.8µM, Tau fluor cs inactive, Tau ThT inhib inactive, Tau FP inhib inactive and HPGD block inactive.
COc1ccc(OCCCC(=O)Nc2ccc3c(c2)OCCO3)cc1 was read as JMJD2E inh inactive, ALDH1A1 inh 22µM, Tau fluor cs inactive, Tau ThT inhib inconclusive, Tau FP inhib inactive and HPGD block inactive.
O=[N+]([O-])c1ccc(CSc2nnc(SCc3ccc(Cl)cc3)s2)cc1 was read as JMJD2E inh inactive, ALDH1A1 inh inconclusive, Tau fluor cs inactive, Tau ThT inhib inconclusive and Tau FP inhib inactive.
For CN1CCN(S(=O)(=O)c2ccc(Sc3nnnn3-c3ccccc3)c([N+](=O)[O-])c2)CC1 the results were JMJD2E inh inactive, ALDH1A1 inh inactive, Tau fluor cs inconclusive, Tau ThT inhib inconclusive, Tau FP inhib inactive and HPGD block inactive.
For Cc1cc(C2(c3cc(C)c(O)c(C(=O)O)c3)OS(=O)(=O)c3ccccc32)cc(C(=O)O)c1O the results were ALDH1A1 inh inactive[13.5 µM] and HPGD block inactive.
`CCc1ccccc1NC(=O)C1CCN(c2nc3ccccc3[nH]2)CC1` gave Tau fluor cs inactive, Tau ThT inhib inactive and Tau FP inhib inactive.

Compound activity deposited in PubChem by National Center for Advancing Translational Sciences (NCATS).
